# Laboratory results published in PubChem BioAssay (NCATS).
# Results filed as inconclusive are left out. Entries that show only a call come without a potency. Activity calls are given as the source filed them. Unless noted, the call rests on the fitted dose curve; in most records, active means well fitted curve in the direction sought with a large enough effect; inconclusive means small, poorly fitted or top-dose-only effect, or another doubt; inactive means no such curve, though single readings can be large; an effect the other way counts as inactive or inconclusive.
# What was measured:
# [1] = molecular target: Luciferin 4-monooxygenase (Photinus pyralis) (UniProt P08659); experiment: Biochemical firefly luciferase enzyme assay for NPC (AID 624030);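 further: purified P. pyralis luciferase at 10 nM with luciferin and ATP substrate; nearly all actives have a fitted effect of over 70% in size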; conditions: purified P. pyralis luciferase, luminescence, 5 min; series mostly up to 58.6 µM
# Chain of Luciferin 4-monooxygenase (Photinus pyralis) (P08659 whole entry, looked up): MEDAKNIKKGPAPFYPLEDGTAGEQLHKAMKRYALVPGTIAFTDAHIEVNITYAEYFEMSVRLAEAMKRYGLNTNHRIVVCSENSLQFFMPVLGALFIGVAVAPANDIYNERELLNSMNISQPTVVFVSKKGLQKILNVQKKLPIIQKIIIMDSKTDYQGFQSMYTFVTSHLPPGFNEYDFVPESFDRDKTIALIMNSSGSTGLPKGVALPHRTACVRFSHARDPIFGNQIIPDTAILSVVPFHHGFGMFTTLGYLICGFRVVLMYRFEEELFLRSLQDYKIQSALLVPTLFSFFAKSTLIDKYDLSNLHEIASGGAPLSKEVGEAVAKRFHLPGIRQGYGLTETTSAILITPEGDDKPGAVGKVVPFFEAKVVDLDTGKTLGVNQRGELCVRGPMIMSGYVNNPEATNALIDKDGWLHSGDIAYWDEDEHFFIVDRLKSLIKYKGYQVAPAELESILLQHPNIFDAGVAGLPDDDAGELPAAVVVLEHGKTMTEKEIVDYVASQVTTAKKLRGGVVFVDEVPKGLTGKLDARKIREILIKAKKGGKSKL
# In short: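 Direct inhibition of firefly luciferase enzyme (10 nM final, 50 mM Tris Acetate) assessed by luminescence within 5 minutes. Percent activity scaled between DMSO and PTC124 positive control, with concentration-effect curves classified by fit quality and response.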
# [2] = S16 Schwann cell viability assay (CellTiter-Glo assay) (AID 624031); conditions: S16 rat Schwann cells viability, 24 h; series mostly up to 57.5 µM;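 further: cellular ATP luminescence as a viability measure; nearly all actives have a fitted effect of over 70% in size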
# In short: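 Native S16 Schwann cells (rat), serum-containing medium, overnight attachment then 24 h drug exposure at 37 °C/5% CO2. CellTiter-Glo ATP signal; normalized to cell-free and vehicle wells.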
# [3] = S16 Schwann cell PMP22 intronic element firefly luciferase assay (AID 624032); conditions: S16 rat Schwann cells, PMP22 element FLuc, 24 h; series mostly up to 57.5 µM; further: nearly all actives have a fitted effect of over 30% in size; further: potency means the concentration at half of the fitted maximal effect
# In short: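 Luciferase reporter of PMP22 intronic-element expression in stably transfected S16 rat Schwann cells, read by ONE-Glo luminescence after 24 h compound exposure at 37 C. Activity scaled between DMSO (0%) and positive-control PTC124; concentration-effect curves quality-classified.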
# [4] = molecular target: Glutaminase kidney isoform, mitochondrial (Homo sapiens) (UniProt O94925); experiment: qHTS for Inhibitors of Glutaminase (GLS): LOPAC Validation (AID 624146); conditions: glutaminase enzyme activity inhibition; series mostly up to 46.1 µM;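 further: glutamate product detected by oxidase and peroxidase coupled Amplex red fluorescence gain; nearly all actives have a fitted effect of over 60% in size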
# Chain of Glutaminase kidney isoform, mitochondrial (Homo sapiens) (O94925 whole entry, looked up, canonical isoform): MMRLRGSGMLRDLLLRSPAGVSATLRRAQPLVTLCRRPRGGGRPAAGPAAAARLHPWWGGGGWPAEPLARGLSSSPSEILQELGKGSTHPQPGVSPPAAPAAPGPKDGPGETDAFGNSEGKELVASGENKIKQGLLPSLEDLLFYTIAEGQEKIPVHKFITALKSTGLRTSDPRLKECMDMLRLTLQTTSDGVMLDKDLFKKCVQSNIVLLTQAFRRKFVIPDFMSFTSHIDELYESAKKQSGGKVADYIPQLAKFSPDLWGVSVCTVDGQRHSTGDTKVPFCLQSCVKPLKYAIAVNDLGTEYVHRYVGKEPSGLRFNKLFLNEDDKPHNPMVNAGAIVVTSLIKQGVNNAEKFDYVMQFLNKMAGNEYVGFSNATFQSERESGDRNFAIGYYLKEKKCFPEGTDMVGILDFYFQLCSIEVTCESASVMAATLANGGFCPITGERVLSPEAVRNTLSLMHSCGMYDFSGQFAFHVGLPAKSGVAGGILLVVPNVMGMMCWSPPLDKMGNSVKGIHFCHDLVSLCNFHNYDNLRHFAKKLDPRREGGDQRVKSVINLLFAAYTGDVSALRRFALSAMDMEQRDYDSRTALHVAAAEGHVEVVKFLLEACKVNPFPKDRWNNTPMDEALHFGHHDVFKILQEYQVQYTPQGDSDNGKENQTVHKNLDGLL
# In short: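 hKGA in 45 mM KH2PO4 (pH 8.2), 0.02% Tween-20 with compound, then 1mM L-Glutamine (stock as added) plus glutamate oxidase/HRP/Amplex red coupling mix. Fluorescence read initially and after 30 min at RT; signal change reflects glutamate formation.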
# [5] = qHTS of Trypanosoma Brucei Inhibitors: LOPAC Validation (AID 624147); conditions: purified enzyme assay, luminescence, 45 min; series mostly up to 57.5 µM
# In short: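 In this concentration-response screen, enzyme-free wells defined baseline while DMSO plates tracked drift. Each reaction combined TbPYK, substrate, compound and 130 uM ADP for 45 min at room temperature. Kinase-Glo Plus luminescence gave the signal.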
# [6] = molecular target: Glucagon-like peptide 1 receptor (Homo sapiens) (UniProt P43220); experiment: qHTS of GLP-1 Receptor Agonists: LOPAC Validation (AID 624148); conditions: GLP-1R agonist cell assay; series mostly up to 46.1 µM;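 further: luminescence from a luciferase reporter switched on by cAMP; higher luminescence signal means agonism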
# Chain of Glucagon-like peptide 1 receptor (Homo sapiens) (P43220 whole entry, looked up): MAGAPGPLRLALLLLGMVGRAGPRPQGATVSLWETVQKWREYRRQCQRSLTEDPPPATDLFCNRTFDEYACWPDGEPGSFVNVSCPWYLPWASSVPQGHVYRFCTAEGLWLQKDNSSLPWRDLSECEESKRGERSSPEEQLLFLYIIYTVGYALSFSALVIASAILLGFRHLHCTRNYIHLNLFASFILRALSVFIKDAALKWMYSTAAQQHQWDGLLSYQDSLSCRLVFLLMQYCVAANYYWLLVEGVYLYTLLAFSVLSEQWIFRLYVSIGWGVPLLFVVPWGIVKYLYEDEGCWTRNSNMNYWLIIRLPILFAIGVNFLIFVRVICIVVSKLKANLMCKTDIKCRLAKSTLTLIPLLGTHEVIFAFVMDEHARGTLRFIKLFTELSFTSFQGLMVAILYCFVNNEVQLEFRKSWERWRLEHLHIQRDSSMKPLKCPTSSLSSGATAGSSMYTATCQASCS
# In short: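 Agonism scored as increased luciferase luminescence driven by cAMP in HEK293 clones carrying GLP-1R. Cells settled 12 hours, received compound for 4-6 hr at 37 deg C, 5% CO2, and were read after 12 min detection reagent at RT.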
# [7] = HTS Assay for Allosteric Antagonists of the Human D2 Dopamine Receptor: Hit Validation in HTRF (AID 624455); conditions: Cells stably expressing D1 dopamine receptor, inhibition mode; series mostly up to 46.1 µM;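 further: stable D1 dopamine receptor cell line scored for blocking the D1 response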
# In short: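 Hits were examined in an HTRF assay using cells stably expressing the D1 dopamine receptor, scoring inhibition of the D1-mediated response. The preceding primary screen tracked calcium flux after an EC80 dopamine addition in force-coupled, inducible Hek293 Trex D2 cells.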
# [8] = molecular target: Voltage-gated inwardly rectifying potassium channel KCNH2 (Homo sapiens) (UniProt Q12809); experiment: qHTS Assay for Small Molecule Inhibitors of the Human hERG Channel Activity (AID 588834); conditions: U2OS BacMam hERG, FluxOR thallium flux fluorescence; series mostly up to 46.1 µM;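 further: top concentration of the series differs between compounds; lower thallium flux fluorescence means stronger hERG block; nearly all actives have a fitted effect of over 50% in size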
# Chain of Voltage-gated inwardly rectifying potassium channel KCNH2 (Homo sapiens) (Q12809 whole entry, looked up): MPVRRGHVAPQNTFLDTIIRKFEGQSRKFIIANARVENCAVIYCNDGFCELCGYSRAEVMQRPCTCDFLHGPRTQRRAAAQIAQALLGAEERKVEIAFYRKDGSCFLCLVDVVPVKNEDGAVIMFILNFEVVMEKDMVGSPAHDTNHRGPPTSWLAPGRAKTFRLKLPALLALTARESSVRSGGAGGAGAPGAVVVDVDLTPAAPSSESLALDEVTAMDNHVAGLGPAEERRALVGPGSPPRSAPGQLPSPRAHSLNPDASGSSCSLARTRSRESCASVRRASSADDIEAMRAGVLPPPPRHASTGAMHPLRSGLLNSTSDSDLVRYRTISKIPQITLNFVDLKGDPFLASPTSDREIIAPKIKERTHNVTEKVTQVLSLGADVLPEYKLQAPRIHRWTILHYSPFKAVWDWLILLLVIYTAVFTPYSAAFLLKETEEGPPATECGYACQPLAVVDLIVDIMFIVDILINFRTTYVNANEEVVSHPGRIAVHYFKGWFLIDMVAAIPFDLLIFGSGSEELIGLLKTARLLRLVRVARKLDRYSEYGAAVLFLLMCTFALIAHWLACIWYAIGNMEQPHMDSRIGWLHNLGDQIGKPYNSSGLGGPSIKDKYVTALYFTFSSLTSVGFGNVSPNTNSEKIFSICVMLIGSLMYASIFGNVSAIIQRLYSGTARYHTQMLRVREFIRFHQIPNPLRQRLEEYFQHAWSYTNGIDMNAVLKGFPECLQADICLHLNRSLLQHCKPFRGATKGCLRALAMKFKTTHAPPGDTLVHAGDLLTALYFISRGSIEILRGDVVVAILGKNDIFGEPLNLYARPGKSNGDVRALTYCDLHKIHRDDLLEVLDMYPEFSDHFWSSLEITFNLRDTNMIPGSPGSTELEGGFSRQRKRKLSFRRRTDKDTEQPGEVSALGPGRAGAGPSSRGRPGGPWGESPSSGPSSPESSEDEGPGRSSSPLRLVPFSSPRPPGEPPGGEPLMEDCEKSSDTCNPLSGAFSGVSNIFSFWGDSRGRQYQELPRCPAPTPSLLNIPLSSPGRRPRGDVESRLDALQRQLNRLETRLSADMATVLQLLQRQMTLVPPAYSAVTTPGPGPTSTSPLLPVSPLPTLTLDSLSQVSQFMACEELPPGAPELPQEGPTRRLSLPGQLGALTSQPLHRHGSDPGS
# In short: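 hERG-BacMam U2OS, 2000 cells/well; 0.7X FluxOR loading 1 hr RT dark; cpd ~10 min 37 °C; stim buffer; FDSS fluorescence 2 min @ 1 s; AC50 Hill fit.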
# [9] = S16 Schwann cell PMP22 intronic element beta-lactamase assay (AID 624044; calls by dose curve; further: nearly all actives have a fitted effect of over 15% in size); conditions: S16 rat Schwann cells, PMP22 element beta-lactamase FRET, 24 h; series mostly up to 38.3 µM
# In short: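 Rat S16 Schwann cells with beta-Lac driven by a PMP22 intronic element, compound-treated 24 h at 37 °C. LiveBLAzer FRET B/G read: 460 nm normalized to potassium clavulanate vs DMSO; 535 nm FRET as viability; concentration-effect curves classified.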
structure (smiles),measurement,setting,value
CC(C)c1c(C(=O)Nc2ccccc2)c(-c2ccccc2)c(-c2ccc(F)cc2)n1CC[C@@H](O)C[C@@H](O)CC(=O)O,Potency,[1],inactive
same,Potency,[2],inactive
same,Potency,[3],inactive
CN(C)CC[C@@H](c1ccc(Cl)cc1)c1ccccn1,Potency,[4],inactive
same,outcome,[5],inactive
same,outcome,[6],inactive
same,outcome,[7],inactive
NC(N)=NCCC[C@H](N)C(=O)O,Potency,[8],inactive
same,Potency,[4],inactive
same,outcome,[5],inactive
same,outcome,[6],inactive
same,outcome,[7],inactive
CNCCCC1c2ccccc2C=Cc2ccccc21,Potency,[1],inactive
same,Potency,[3],12.3 µM (active)
same,Potency,[4],inactive
same,outcome,[5],inactive
same,outcome,[6],inactive
same,outcome,[7],inactive
Cc1ccc(C(C)C)cc2c(C)ccc1-2,Potency,[2],inactive
same,Potency,[3],inactive
same,Potency,[9],inactive
c1ccc(CN(CC2=NCCN2)c2ccccc2)cc1,Potency,[3],inactive
